Sampled rows, rich in hits. Any-hit rate of the full collection: about 10%.
NIH3T3 tox: kills NIH 3T3 cells | 4.3% of 94,000 active | Potency, µM (titrated, usually from 96.7 µM), for inactives: at the top dose activity change, negative = cytotoxicity, usual class: inhibitors | NIH 3T3 viability, CellTiter-Glo ATP luminescence, 48-72 h; also: nearly all actives have a fitted effect of over 55% in size
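ATP-dependent luminescence (CellTiter-Glo) served as the viability signal for NIH 3T3 cells treated with compound for 48 or 72 hr at 37 °C.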
FLuc inh: blocks purified firefly luciferase enzyme activity. P08659. purified P. pyralis luciferase, luminescence, biochemical. Potency, µM (titrated, usually from 115 µM), most hits filed as inhibitors. 2.5% of 76,000 active; also: nearly all actives have a fitted effect of over 65% in size
Target sequence (P08659 whole entry, looked up): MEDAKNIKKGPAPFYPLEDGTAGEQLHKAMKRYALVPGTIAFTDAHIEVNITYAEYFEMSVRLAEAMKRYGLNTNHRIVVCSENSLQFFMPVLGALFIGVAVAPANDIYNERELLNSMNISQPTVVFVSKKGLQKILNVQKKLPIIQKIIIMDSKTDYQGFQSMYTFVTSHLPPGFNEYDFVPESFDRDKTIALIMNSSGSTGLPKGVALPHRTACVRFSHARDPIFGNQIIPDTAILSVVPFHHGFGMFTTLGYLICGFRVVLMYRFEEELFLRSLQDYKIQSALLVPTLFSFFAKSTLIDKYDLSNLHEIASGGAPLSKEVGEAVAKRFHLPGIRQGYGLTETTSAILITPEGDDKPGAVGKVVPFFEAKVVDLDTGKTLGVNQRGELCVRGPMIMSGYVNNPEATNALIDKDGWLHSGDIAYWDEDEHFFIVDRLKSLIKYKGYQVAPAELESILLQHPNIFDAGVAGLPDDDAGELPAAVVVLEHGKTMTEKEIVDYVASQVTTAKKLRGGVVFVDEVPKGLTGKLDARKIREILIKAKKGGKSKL
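Inhibitors were tested against purified firefly luciferase in a biochemical, low-substrate format (both substrates at 10uM) and luminescence measured with a CCD imager.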
HEK cytotox: kills HEK 293 cells. HEK 293 viability, ATP luminescence (CellTiter-Glo), 48-72 h. Potency, µM (titrated, usually from 115 µM), for inactives: top-dose activity change, negative = cytotoxicity, actives largely listed as inhibitors. 6.6% of 94,000 active; also: nearly all actives have a fitted effect of over 60% in size
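ATP-coupled CellTiter-Glo luminescence served as viability read-out, recorded 10 min after reagent addition at room temperature. HEK 293 cells, 250 cells/well, had been incubated with pintool-transferred compound for 48 or 72 hr at 37 degree Celsius.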
NPR1 antag: antagonists of human natriuretic peptide receptor Npr1; HEK293 hNpr1 GloSensor cGMP, ANP-stimulated luminescence; 1.6% of 76,000 active; P16066; Potency, µM (top dose mostly 46.3 µM), inactives show at the highest dose activity change, negative = inhibition, usual class: inhibitors; calls by dose curve; also: nearly all actives have a fitted effect of over 60% in size
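HEK293 cells stably expressing human Npr1 and cGMP GloSensor pGS-40F, loaded 2 h with 2% GloSensor reagent, given compound 30 min at room temperature. Luminescence read before and 20 min after 0.1 nM hNppA.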
GPT2 inhibitor: GPT2 alanine aminotransferase inhibition; Potency, µM (series often up to 57.7 µM), without a hit: at the highest dose activity change, negative = inhibition, actives largely listed as inhibitors; AID 1671188; Q8TD30; 0.25% of 100,000 active; Recombinant GPT2, coupled pyruvate oxidase/HRP Amplex Red fluorescence; also: nearly all actives have a fitted effect of over 60% in size
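Fluorescence read-out: pyruvate from GPT2 turnover coupled to pyruvate oxidase, HRP and Amplex Red (0.2mM ThPP, 0.2U/mL PO and HRP, 50uM Amplex final). Substrates 250uM a-KG, 2mM L-alanine; enzyme 10ng/uL; 30 min RT.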
An asterisk follows results filed as active; i = inactive; ? = inconclusive; · = no result shown; [ ] = dose if it differs, or a comment. Unless noted, calls follow the shape of the dose curve; as a rule, active = well fitted curve in the direction sought with a large enough effect; inconclusive = small, poorly fitted or top-dose-only effect, or another doubt; inactive = no such curve, though single readings can be large; an effect the other way counts as inactive or inconclusive. % is scaled to controls: 0 for no effect and ±100 for the full control effect; potency is read from the fitted curve at half-maximal effect.

SMILES | NIH3T3 tox | FLuc inh | HEK cytotox | NPR1 antag | GPT2 inhibitor
CCOC(=O)c1cccc(NC(=O)N2CC[C@@H](CC(=O)NCc3ccc(F)cc3)[C@@H](CC)C2)c1 | -16.9% | i | ? | 0.0% | i
COCC1CN(C2CCC2)CC12CCN(C(=O)C1(c3ccccc3)CC1)CC2 (stereo not drawn) | ? | i | 31.6µM* | -27.5% | -4.9%
Cc1ccccc1NC(=O)c1cnc2c(c1)N(C(=O)Cc1ccc(C(C)C)cc1)CCC2 | 89.1µM* | i | 100µM* | ? | -4.9%[88.5 µM]
O=C(c1ccc2c(c1)OCO2)N1CCc2nc(C3CC3)nc(-c3ccc(Cl)cc3)c2CC1 | ? | i | 28.2µM* | -12.2% | i
O=C(c1ccc2c(c1)OCO2)N1CCCC2(C1)Nc1cccnc1NC2=NC1CCCC1 (stereo not drawn) | -13.1% | i | -26.1% | -1.2% | ?
Cc1c(CN2CCCC(CNC(=O)c3cccc4ccccc34)C2)[nH]c2ccccc12 (stereo not drawn) | 20µM* | i | 17.8µM* | -2.7% | i
CN(C)c1cccc(NC(=O)c2ccc3c(c2)NC(C)(COc2ccccc2)CO3)c1 (stereo not drawn) | ? | i | ? | -1.0%[70.6 µM] | 0.1%[88.5 µM]
COc1cccc(C(=O)N2CCCC2C(=O)N2CCC(N3CCOCC3=O)CC2)c1 (stereo not drawn) | -1.5% | · | i | · | i
FC(F)(F)c1cccc(Nc2ncc(-c3cccnc3)c3c2OCC3)c1 | ? | i | ? | -16.3%[70.6 µM] | -2.6%[88.5 µM]
CCCN(C)c1nccnc1OC1CCN(C(=O)c2ccn[nH]2)C1 (stereo not drawn) | -28.0% | 22.4µM* | ? | -2.8% | ?
COc1ccc(NC(=O)C2CCN(c3cc(C(F)(F)F)ncn3)CC2)cc1 | -21.1% | i | -25.4% | ? | 1.8%
CNC(=O)c1ccc2c(c1)NC(C)(CCCCc1ccccc1)CO2 (stereo not drawn) | ? | i | ? | ? | -3.9%[88.5 µM]
CC(=O)NCCNC[C@@H]1C=C(C)[C@H](Cc2nnc(-c3ccccc3)o2)C[C@H]1C(C)C | 89.1µM* | i | 56.2µM* | 1.2%[70.6 µM] | 0.4%[88.5 µM]
Cc1ccc2oc([C@H]3CCN(Cc4c[nH]c5ccccc45)C3)nc2c1 | 56.2µM* | i | 31.6µM* | ? | ?
O=C(Nc1nccs1)c1ccc2c(c1)OCCN(CCC(F)(F)F)C2 | ? | ? | ? | -12.7%[70.6 µM] | -22.4%[88.5 µM]
CN1CCC(NC(=O)c2n[nH]c3c2CN(C(=O)c2ccccc2)CC3)CC1 | i | i | -0.6% | 4.6% | -0.3%
CN(C(=O)c1cc(C2CC2)[nH]n1)C1CCc2nn(CC3CC3)c(=O)n2CC1 (stereo not drawn) | 0.4% | i | -6.4% | 1.6% | -8.5%
COc1ccc(C(=O)NCCn2ccn3nc(-c4cc(C)ccc4C)cc3c2=O)c(OC)c1 | ? | i | 39.8µM* | -21.5% | i
Cc1cccc(-c2noc([C@@H]3C[C@@H](O)CN3C3CCOCC3)n2)c1 | -28.6%[174 µM] | 25.1µM* | ? | -5.9%[70.6 µM] | i
COc1ccc(C(=O)NC2CCN(Cc3ccc(-c4cc(F)ccc4OC)cc3)C2)cc1 (stereo not drawn) | 17.8µM* | · | 22.4µM* | · | ·
COc1ccc(CN2C(=O)COC[C@@H]2[C@H](O)c2ccc(NC(=O)c3ccc(C(C)(C)C)cc3)cc2)cc1 | 22.4µM* | 14.1µM* | 28.2µM* | 2.8% | -0.1%
Cc1ccc(O)cc1Nc1ccnc(Nc2cccc(C(N)=O)c2)n1 | · | · | · | · | 2.0%
COc1cc(F)cc(-c2ncc3c(n2)OCCN(c2cccc(C(F)(F)F)c2)C3=O)c1 | ? | 3.16µM* | -14.5%[172 µM] | -9.4%[70.6 µM] | 1.9%[88.5 µM]
Cc1nn(-c2ccccc2)c2c1C(C)N(C1CN(C(=O)c3ccc(C(F)(F)F)cc3)C1)C2=O (stereo not drawn) | ? | · | 39.8µM* | · | ·
COc1ccc(C(=O)NC2CCN(c3cn[nH]c(=O)c3)CC2)cc1 | -13.0% | i | -3.5% | 3.9% | i
SMILES | NIH3T3 tox | FLuc inh | HEK cytotox | NPR1 antag | GPT2 inhibitor
COc1ccc(NC(=O)[C@@H]2C[C@@H](c3ccc(F)cc3)N(Cc3ccccc3)C2)cc1 | -15.5%[138 µM] | i | ? | -19.2%[70.6 µM] | -14.4%[88.5 µM]
CC(C)c1ccc(-c2nc(C3CC(=O)N(c4ccc(F)cc4)C3)no2)cc1 (stereo not drawn) | -20.2% | i | 35.5µM* | ? | i
Cc1ccc(-c2nc(C)c(C(=O)Nc3ccc4c(c3)C(=O)N3CCC[C@H]3C(=O)N4)s2)cc1 | -10.5% | 28.2µM* | ? | -7.1% | 1.4%
CC(=O)N1CCC(N2C[C@H](O)C[C@H]2c2nc(-c3ccccc3)no2)CC1 | -4.5%[138 µM] | i | -0.2%[172 µM] | 0.8%[70.6 µM] | 4.0%[88.5 µM]
CC1(COc2cccnc2)COc2ccc(C(=O)NCCc3ccccc3)cc2N1 (stereo not drawn) | ? | ? | ? | 8.91µM* | 3.2%[88.5 µM]
COc1ccc([C@H]2C[C@@H](O)[C@@H](O)[C@@H]2NC(=O)c2nc3ccccc3s2)cc1 | -26.6%[138 µM] | 44.7µM* | ? | -26.0%[70.6 µM] | -2.7%[88.5 µM]
CC1=C[C@@H](CO)[C@H](C(C)C)C[C@H]1CC(=O)N1CCN(c2ccccn2)CC1 | ? | ? | 100µM* | -7.7%[70.6 µM] | 1.4%[88.5 µM]
O=C(Nc1cccc(Cl)c1)C1=NO[C@@H]2CN(Cc3cccnc3)C[C@H]12 | ? | i | ? | ? | -3.4%[88.5 µM]
Cc1nn(-c2ccccc2)c2c1C(C1CC1)N(C1CN(C(=O)NC3CCCC3)C1)C2=O (stereo not drawn) | -5.9% | · | -2.5% | · | ·
O=[S+]([O-])(Nc1nncs1)c1ccc2c(c1)OCCN(Cc1cccs1)C2 | 25.1µM* | i | -29.5%[172 µM] | -10.2%[70.6 µM] | i
COc1cc(OC)cc(C(=O)N2CCC(Cc3nc(-c4cnccn4)no3)CC2)c1 | -20.7% | i | 15.2% | 9.4% | 4.5%
O=C(NCc1ccc(F)cc1)C1CCCN(Cc2cccc(-c3cccs3)c2)C1 (stereo not drawn) | ? | · | 39.8µM* | · | -11.7%
CCCC1=Nc2cc(C(=O)NCCc3ccc(OC)c(OC)c3)ccc2Sc2ccc(C)cc21 | ? | i | ? | -11.5% | i
O=C(NCc1ccc(Cl)cc1)c1ccc2nnc(Cc3ccc(Cl)cc3)n2c1 | 31.6µM* | · | 44.7µM* | · | i
C[C@H]1CCCN1C(=O)c1nnc(CNCc2ccc3c(c2)OCO3)n1-c1cccnc1 | ? | i | 2.4%[172 µM] | 1.1%[70.6 µM] | i
NC(=O)[C@@H]1C[C@H](Oc2cccnc2)CN1S(=O)(=O)c1cccnc1 | -8.1% | · | i | · | -0.5%
COc1ccccc1C(=O)NCCn1ccn2nc(-c3cc(C)ccc3C)cc2c1=O | ? | i | ? | -4.0% | -10.9%
CCN1c2cc(C(=O)Nc3ccc(C)cc3)ccc2C(=O)N2CCCCC21 (stereo not drawn) | 35.5µM* | i | 39.8µM* | ? | 0.1%
O=C(c1cc(Cl)ccc1F)N1CCN(c2cc(-c3ccccc3)[nH]n2)CC1 | ? | i | ? | -20.4% | i
